# The list is not random: actives were taken first. Their share in the collection is about 4.5%.
# SKKanGAS inh: S. pyogenes SKKanGAS growth inhibitors in kanamycin, primary screen, streptokinase expression inhibitor project, SKKanGAS strain, BacTiter-Glo luminescence; 6 h; inhibition, % at 7.5 µM; 300,000 compounds, 1.3% hits;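 active = mean replicate score, as percent of positive control median, at least 50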;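 note: strain carries kanamycin resistance gene driven by streptokinase promoter and grows in 40 µg/ml kanamycin; loss of luminescence reflects streptokinase promoter inhibition or plain growth inhibition; 0% = median of DMSO wells and 100% = positive control at its reference dose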
# NALP3 yeast inh: NALP3 inflammasome inhibitors in reconstituted yeast, primary screen, luminescence, uHTS; AID 2825, 2010; inhibition, % at 10 µM; Yeast reconstituted NLRP3/ASC/caspase-1, beta-gal luminescence, 24 h; 330,000 compounds, 0.39% hits;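 active = inhibition of 50% or more; inactive = inhibition below 50%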;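 note: plate controls were induced DMSO wells for no effect and uninduced yeast grown without galactose for full effect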
# tim10-1 inh: growth inhibitors of tim10-1 mutant yeast, primary screen, luminescence, uHTS; S. cerevisiae tim10-1 ts strain growth, BacTiter-Glo, 24 h; inhibition, % at 20 µM; 330,000 compounds, 2.2% hits; AID 463190, 2010;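 active = inhibition of at least 40%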;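 note: mutant grown at 25 °C; 0% = DMSO wells with yeast and 100% = wells holding no yeast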
# PfHsp90 set2: growth inhibition of PfHsp90-expressing yeast, primary screen, antimalarial PfHsp90 inhibitor project, S. cerevisiae, BacTiter-Glo luminescence, single point, set 2 | BacTiter-Glo ATP, 48 h; yeast lacking PDR1 and PDR3 efflux regulators | inhibition, % at 9.4 µM | 310,000 compounds, 0.32% hits | AID 504621, 2011;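 active = every replicate shows inhibition above about 80%, whatever the replicate mean, limit read from the data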;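 note: 0% = DMSO neutral controls and 100% = 20 µM radicicol positive controls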
# TIM10 inh: growth inhibitors of isogenic TIM10 control yeast, primary screen, counter-screen for tim10-1 yeast inhibitor project, luminescence, uHTS; S. cerevisiae TIM10 strain growth, BacTiter-Glo luminescence, 24 h; inhibition, % at 10 µM; 330,000 compounds, 1.4% hits;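 active = inhibition of 40% or more at the single tested concentration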;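 note: wild-type TIM10 isogenic control strain grown at permissive 25 °C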
# tim23-1 inh: growth inhibitors of tim23-1 mutant yeast, primary screen, luminescence, uHTS. S. cerevisiae tim23-1 growth, BacTiter-Glo luminescence, 24 h. inhibition, % at 20 µM. 330,000 compounds, 1.3% hits;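 active = growth inhibition of the mutant yeast at or above 50%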;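 note: temperature-sensitive mutant grown at 25 °C; plate controls were DMSO-treated mutant yeast for no effect and medium wells lacking yeast for full effect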
# NALP3 yeast conf: NALP3 inhibitors retested in yeast, confirmation, luminescence, single concentration | inhibition, % at 10 µM | yeast expressing human NALP3 | shares compounds with NALP3 yeast inh | 1,300 compounds, 81% hits; in the data active = inhibition above about 48%
# Casp1 ASC ctr: CASP1-PYCARD signaling inhibition in yeast, confirmatory test, counterassay for NLRP3 inhibitor program, one-dose; AID 488784, 2010; 1,000 compounds, 66% hits; inhibition, % at 10 µM; shares compounds with NALP3 yeast inh; yeast expressing Caspase-1-ASC, luminescence counter screen
# NALP3 retest: NALP3 inhibitors in yeast, repeat test, confirmation, luminescence, single concentration, retest | shares compounds with NALP3 yeast inh | yeast expressing human NALP3, luminescence read-out | inhibition, % at 10 µM | 1,000 compounds, 53% hits | AID 488794, 2010
# tim10-1 confirm: growth inhibitors of tim10-1 mutant yeast, confirmation, single concentration, luminescence, S. cerevisiae. S. cerevisiae tim10-1 ts strain growth, BacTiter-Glo, 24 h. inhibition, % at 20 µM. shares compounds with tim10-1 inh. AID 463213, 2010. 7,400 compounds, 56% hits;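 active = inhibition of yeast growth at or above a set limit in either of two repeat tests at 20 µM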;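 note: tim10-1 mutant grown at permissive 25 °C to find synthetic lethal compounds; 0% = DMSO yeast wells and 100% = medium wells without yeast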
# tim10 confirm: growth inhibitors of wild-type TIM10 yeast, confirmation, counter-screen for tim10-1 synthetic lethality project, single concentration, luminescence, S. cerevisiae. shares compounds with TIM10 inh. S. cerevisiae tim10 strain growth, BacTiter-Glo luminescence, 24 h. inhibition, % at 10 µM. 4,600 compounds, 63% hits. AID 463215, 2010;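 active = inhibition of yeast growth at or above a set limit in either of two replicates at 10 µM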;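 note: this counterscreen used the strain with wild-type TIM10; 0% = yeast with DMSO and 100% = medium wells lacking yeast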
# tim23-1 conf: tim23-1 mutant yeast growth inhibitors, confirmation, luminescence, single concentration; AID 463218, 2010; S. cerevisiae tim23-1 growth, BacTiter-Glo luminescence, 24 h; inhibition, % at 20 µM; shares compounds with tim23-1 inh; 4,400 compounds, 83% hits;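 active = inhibition above about 39% in either of two replicate wells at 20 µM, limit read from the data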;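 note: temperature-sensitive tim23-1 mutant grown at 25 °C; 0% = DMSO wells with yeast and 100% = medium wells without yeast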
# The depositor's hits bear a star; · = not tested or not shown; ! = repeats disagree. Cut-off read from the data, not from the text of the source, unless noted: active = inhibition above about 50%; inactive = the rest.
SMILES,SKKanGAS inh,NALP3 yeast inh,tim10-1 inh,PfHsp90 set2,TIM10 inh,tim23-1 inh,NALP3 yeast conf,Casp1 ASC ctr,NALP3 retest,tim10-1 confirm,tim10 confirm,tim23-1 conf
Cc1c(Cl)cccc1NC(=O)CSC(C)c1nc2ccccc2c(=O)[nH]1 (stereo not given),-6,14,-5,-3,-4,2,·,·,·,·,·,·
Cc1cc(Cn2nc(-c3ccccc3C)cc2C(=O)O)on1,·,8,-19,·,-11,-8,·,·,·,·,·,·
O=C(/C=C/c1cccc([N+](=O)[O-])c1)N1CCOCC1,-1,6,6,2,-3,9,·,·,·,·,·,·
CCCc1cc(=O)[nH]c(SCCN2C(=O)c3ccccc3C2=O)n1,-15,9,9,13,17,15,·,·,·,·,·,·
O=C(Nc1ccc2c(c1)ncn2C1CCCCC1)c1ccco1,-4,53*,36,·,66*,51*,70*,55*,52*,·,53*,77*
CCCCCCCCCCCCCCCC[n+]1cccc(C(=O)N(CC)CC)c1,92*,63*,96*,107*,25,60*,73*,72*,68*,94*,·,79*
CC[C@H]1C=C[C@@H](C(C(=O)OC)C(=O)OC)CN1C(C)=O,·,·,·,-2,·,·,·,·,·,·,·,·
CC1Oc2ccccc2N(Cc2ccccc2Cl)C1=O (stereo not given),-1,-144,24,-33,-7,-1,6,·,·,·,·,·
N#C/C(=C/c1cccs1)c1nc2ccccc2[nH]1,2,80*,-5,31,50*,34,70*,84*,88*,·,-35,·
Cc1noc(C)c1C(=O)Nc1nc2ccc(Cl)cc2s1,1,58*,50*,29,32,62*,72*,71*,58*,32*,·,47*
O=C1Nc2ccccc2/C1=C/c1ccccc1Cl,-1,55*,36,15,32,53*,69*,49,43,·,·,46*
[N-]=[N+]=NCCN1CCN(CCc2ccccc2)CCC1=O,-2,0,0,-1,-4,4,·,·,·,·,·,·
N#C/C(C(N)=O)=c1/ccc2c(c1)N1C3=C(CCCC3)CC3CCCCC31N=2 (stereo not given),11,57*,26,·,19,63*,14,·,·,·,·,52*
O=[N+]([O-])c1ccc(NC(=S)NCCc2ccc(Cl)cc2)cc1,98*,69*,65*,108*,72*,65*,68*,93*,94*,73*,85*,68*
COC(=O)c1cc(S(=O)(=O)N2CCN(c3cccc(OC)c3)CC2)cn1C,-3,20,3,-24,-8,-3,·,·,·,·,·,·
O=C(c1ccc(Cl)cc1)c1cnc(-c2ccccc2)s1,·,·,·,-2,·,·,·,·,·,·,·,·
O=C(Cn1c(-c2ccccc2)noc1=O)Nc1ccc(S(=O)(=O)N2CCOCC2)cc1,-1,5,8,0,3,2,·,·,·,·,·,·
CC1(C)CC(=O)c2cnc(N3CCc4ccccc4C3)nc2C1,-4,62*,55*,-17,16,71*,43,6,25,53*,·,52*
O=C(N/N=C/C(Br)=C\c1ccccc1)c1ccco1,-1,64*,-88,13,-15,66*,77*,74*,54*,·,·,45*
CCCC(O)(c1ccc(OC)cc1)C(CN1CCOCC1)c1ccc(Cl)cc1 (stereo not given),-3,12,24,3,-1,19,·,·,·,·,·,·
Cn1nc(-c2ccc(Cl)cc2)nc2c(=O)n(C)c(=O)nc1-2,84*,96*,93*,·,95*,77*,99*,99*,99*,92*,99*,80*
CC(=C/c1ccccc1)/C=N/NC(=O)c1cccs1,-5,56*,-1,·,35,64*,24,·,·,·,·,55*
Cc1ccc(NC(=O)c2ccccc2)cc1C,·,52*,20,-16,46*,59*,75*,40,42,·,23,64*
Clc1ccc(CSc2cnnc3ccccc23)cc1Cl,·,·,·,-4,·,·,·,·,·,·,·,·
COc1ccccc1CCC(=O)Nc1ccc(S(=O)(=O)Nc2nccs2)cc1,-10,3,8,-5,-5,-3,·,·,·,·,·,·
SMILES,SKKanGAS inh,NALP3 yeast inh,tim10-1 inh,PfHsp90 set2,TIM10 inh,tim23-1 inh,NALP3 yeast conf,Casp1 ASC ctr,NALP3 retest,tim10-1 confirm,tim10 confirm,tim23-1 conf
C=CCSc1nsc(NC(=O)Nc2ccc(F)cc2)n1,75*,56*,62*,-1,66*,78*,78*,79*,82*,74*,65*,78*
COC(=O)Cn1c(O)c(N=NC(=O)c2ccc3c(c2)OCO3)c2ccccc21,-3,9,-33,11,-18,-8,·,·,·,·,·,·
Cc1ccc(C(C[N+](=O)[O-])c2c(N)n(C)c(=O)n(C)c2=O)cc1 (stereo not given),0,70*,36,108*,24,54*,64*,78*,53*,·,·,64*
N#C/C(=C\c1cccc(Br)c1)C(=O)N1CCCCC1,-6,60*,70*,-122,63*,81*,58*,68*,50*,68*,74*,73*
COc1ccc(C(=O)Nc2nc3ccccc3[nH]2)cc1,22,51*,-38,31,24,60*,81*,60*,48,·,·,61*
CN(CC(=O)Nc1cccc(F)c1)C(=O)c1cn(-c2ccccc2)nc1-c1cccs1,18,6,27,-3,17,41,·,·,·,·,·,·
N#Cc1cn(Cc2cccc(Cl)c2)c2ccccc12,5,33,27,·,-2,31,·,·,·,·,·,·
CCc1ccc(NC(=O)c2nc(S(=O)(=O)Cc3ccccc3)ncc2Cl)cc1,46,60*,-105,99*,-1,66*,73*,54*,66*,·,·,22

# Screening data deposited in PubChem by several laboratories.
